The other results are listed elsewhere or left out. How many sequences the whole screen found active is unknown. A number with no mark means an inactive call.
Target: furin, P09958
Assay: furin cleavage Z-score vs untreated control; higher = more cleavage, active = 3.5 or more, inactive = 1 or less, 8 variable residues between constant flanks
In short: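 To give the cleavage Z-score, log read counts were set against furin-free reactions, lowess-adjusted and scaled by median absolute deviation. These counts came from PCR adapter-tagged, sequenced DNA released when purified furin cut 8-mer peptides fused to a cDNA oligonucleotide and held on magnetic beads by their N-terminus. Digests were 0.01 ml, 1:10 enzyme:substrate, in 50 mM HEPES pH 7.5 with CaCl2 and NaCl, for 7.5, 15 or 30 min.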

furin, P09958, sequence (P09958 whole entry): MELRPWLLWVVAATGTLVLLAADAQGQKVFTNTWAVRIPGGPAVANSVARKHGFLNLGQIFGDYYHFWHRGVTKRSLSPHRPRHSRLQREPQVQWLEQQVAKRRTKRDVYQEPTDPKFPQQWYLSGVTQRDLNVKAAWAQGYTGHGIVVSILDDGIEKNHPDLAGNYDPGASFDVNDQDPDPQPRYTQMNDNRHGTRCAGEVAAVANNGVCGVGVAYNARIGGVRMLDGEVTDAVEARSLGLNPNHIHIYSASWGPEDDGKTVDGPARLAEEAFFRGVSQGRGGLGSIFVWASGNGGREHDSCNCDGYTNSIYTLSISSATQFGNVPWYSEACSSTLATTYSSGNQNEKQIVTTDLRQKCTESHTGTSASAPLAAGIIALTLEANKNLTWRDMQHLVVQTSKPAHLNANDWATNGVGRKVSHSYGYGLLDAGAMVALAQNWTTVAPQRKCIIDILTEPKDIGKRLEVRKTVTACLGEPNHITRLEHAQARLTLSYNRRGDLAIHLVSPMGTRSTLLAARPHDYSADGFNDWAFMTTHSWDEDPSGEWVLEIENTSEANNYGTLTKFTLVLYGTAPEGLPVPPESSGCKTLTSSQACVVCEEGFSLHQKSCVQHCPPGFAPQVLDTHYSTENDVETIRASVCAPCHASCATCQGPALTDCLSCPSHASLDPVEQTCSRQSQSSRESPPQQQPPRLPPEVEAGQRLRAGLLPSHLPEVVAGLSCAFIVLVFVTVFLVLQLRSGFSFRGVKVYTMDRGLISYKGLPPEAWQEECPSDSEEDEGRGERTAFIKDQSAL

Row | Sequence | furin cleavage Z-score (7.5 min) | furin cleavage Z-score (15 min) | furin cleavage Z-score (30 min)
1 | CALYREFDEMAGNASASA [HC1011] | 0.989 | 0.494 | -1.47
2 | CAGDSRVMRWAGNASASA [FS-591] | 0.599 | -0.204 | 0.578
3 | CALSPRTFHPAGNASASA [TR5] | -0.266 | 0.174 | -0.959
4 | CALSPRPISYAGNASASA [HC737] | 0.872 | 0.348 | 0.915
5 | CALVHRVKRRAGNASASA [FS-274] | 13 (active) | 14.7 (active) | 10.7 (active)
6 | CAVSPTHYVPAGNASASA [HC1125] | 0.189 | 0.58 | -0.874
7 | CAGDKRVKRRAGNASASA [FS-159] | 8.54 (active) | 8.95 (active) | 8.22 (active)
8 | CAVSPRVKRRAGNASASA [FS-1105] | 6.42 (active) | 5.9 (active) | 5.56 (active)
9 | CALSPRVKRIAGNASASA [FS-687] | 8.46 (active) | 10.4 (active) | 8.69 (active)
10 | CAVSPRVKRPAGNASASA [FS-1104] | -1.44 | -0.535 | -0.559
11 | CAGDKELRTGAGNASASA [EK10] | -0.528 | -3.59 | -0.0871
12 | CALEVLFQGPAGNASASA [NG9] | -2.01 | -0.768 | -2.01
13 | CAEVVESTWVAGNASASA [HC133] | 0.708 | -0.27 | -1.67

Reference: the supplement of paper PMC3545927
